Screens from PubChem BioAssay.
Rows were chosen to be rich in hits. Some 0.71% of all compounds tested hit in one or more screens of this group.
SDO1 yeast rescue – sdo1-depleted yeast growth rescue; S. cerevisiae sdo1-depleted JHY4D growth rescue, OD600 30 h; active compounds read high; pdr5 snq2 efflux-pump mutant strain; z-score at 10 µM; 140,000 tested, 0.21% active;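 active = z-score above 3 at both the 24 hr and the 30 hr optical density reads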;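 also: z-score against mean and SD of all compound wells on the same plate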
Phagocyt inh – blocks phagocytosis by macrophages. inhibition, % at 5 µM. J774A.1 macrophage IgG-bead phagocytosis, imaging. AID 1029. 110,000 tested, 0.07% active;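 active = inhibition above the mean of the plate negative controls plus 5 SD, cut at about 13% in these data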;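 also: phagocytic index as fraction of beads internalized from green versus red external bead signal; plate controls were DMSO negative control for no effect and cytochalasin-D positive control for full effect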
Mac1 fbg enh – CD11b/CD18-fibrinogen binding enhancement; 93,000 tested, 0.07% active; activation, % at 10 µM; K562 CD11b/CD18 adhesion to fibrinogen, ATPlite luminescence;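 active = 10 µM primary screen giving 50% or more activity, confirmed by 40% or more on retest at that dose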
CD11b adhes inh – CD11b/CD18-fibrinogen binding inhibition | AID 1497 | K562 CD11b/CD18 adhesion to fibrinogen, ATPlite luminescence; Mn2+ added to activate the integrin | P05107+P11215 | 93,000 tested, 0.54% active | inhibition, % at 10 µM;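 active = primary inhibition of 50% or more at 10 µM, then 40% or more on retest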
The depositor's hits bear a star; x = not tested or not shown; [ ] = dose if it differs, or a comment.

SMILES	SDO1 yeast rescue	Phagocyt inh	Mac1 fbg enh	CD11b adhes inh
COc1ccccc1CNC(=O)CCSCc1cccc(Cl)c1	-0.62	-10.7	7.3	9.5
COc1ccc(/C=N\NC(=O)C2C(=O)NCC2c2ccccc2)cc1O (centres undefined)	1.59	x	x	x
O=C(Cc1cccs1)Nc1nc(-c2ccc(F)cc2F)cs1	-2.16	-0.1	-6.0	65.3*
COC(=O)c1sccc1NC(=O)Cn1cnc2c1c(=O)n(C)c(=O)n2C	0.56	1.5	2.8	0.4
CCOC(=O)N1CCC(NC(=O)CC(NS(=O)(=O)c2ccc(Cl)cc2)c2ccco2)CC1 (centres undefined)	1.87	x	5.8	-19.0
CC(C)Cc1csc(NC(=O)c2ccc(Cl)cc2)c1C(=O)O	0.27	-6.0	-7.1	100.4*
Cc1cc(=O)oc2cc(OCc3ccc(C(=O)N4CCN(c5ccccc5)CC4)cc3)ccc12	0.03	-5.7	x	x
O=[N+]([O-])c1cccc(NC(=S)NCCc2ccccc2)c1	-1.65	-4.0	-8.4	104.1*
COC(=O)c1ccc(C(=O)OC)c(NC(=O)COC(=O)CC2CC3CCC2C3)c1 (centres undefined)	0.02	-0.4	-1.1	-9.6
COC(=O)c1cc(CSc2nc3ccc(C)cc3[nH]2)oc1C	x	-0.6	-7.6	52.1*
CCOC(=O)c1ccc(NC(=O)c2cccc(S(=O)(=O)N3CCOCC3)c2)cc1	-0.53	-1.1	-3.2	39.9
CCOc1cc(CNCc2ccncc2)cc(Br)c1OCc1ccccc1F	-1.62	2.4	-7.0	89.2*
COC(=O)c1sc(S(=O)(=O)Nc2ccc(Br)cc2)c(C(=O)OC)c1C	-0.83	-5.2	-7.0	90.7*
CC(=O)c1sc(NC(=O)C2(F)C(F)(F)C(F)(F)C(F)(F)C(F)(F)C2(F)F)nc1C	0.73	-1.2	-10.1	102.1*
CCOc1ccc(N(CC(=O)N/N=C/c2ccc(OC(C)C)cc2)S(C)(=O)=O)cc1	-0.38	-10.5	x	x
O=C(c1coc2ccccc2c1=O)N1CCN(c2cccc(C(F)(F)F)c2)CC1	0.11	x	x	x
CCN1CCN(S(=O)(=O)c2cc(OCC(=O)NC3CCCCC3)c(C)cc2Cl)CC1	0.98	-0.1	-5.3	58.5*
CC(C)c1ccc(NC(=O)c2cc(S(=O)(=O)NCC3COc4ccccc4O3)ccc2F)cc1 (centres undefined)	-1.53	2.2	x	x
O=C1c2cc(N3CCCC3)c([N+](=O)[O-])cc2C(=O)N1c1ccccc1	0.66	-3.3	x	x
COc1cc(/C=C2\SC(=S)NC2=O)ccc1OS(=O)(=O)c1ccccc1	-1.24	x	x	x
O=C(CSc1ccc2ccccc2n1)Nc1nsc(-c2ccc(Cl)cc2)n1	-0.93	31.0*[artifact]	16.4	6.6
Cc1cc(Cl)c(S(=O)(=O)N2CCCCCC2)cc1OCC(=O)NC1CCCCC1	-0.57	-0.4	-4.7	76.9*
CCOC(=O)COc1ccc(S(=O)(=O)NCc2cccnc2)cc1	0.9	-2.5	-1.2	4.3
COc1ccccc1CNC(=O)COC(=O)Cc1ccc(Cl)cc1	-0.8	-8.0	3.7	3.0
O=C(Nc1nncs1)C1c2ccccc2Oc2ccccc21	0.52	-0.7	-1.8	-2.7
SMILES	SDO1 yeast rescue	Phagocyt inh	Mac1 fbg enh	CD11b adhes inh
CN(C)S(=O)(=O)c1cccc(NC(=S)Nc2ccc(Cl)cc2Cl)c1	-0.72	0.7	-8.0	99.3*
CCn1c(CNc2ccc(C(=O)O)cc2)nc2ccccc21	1.04	-0.3	-2.9	31.1
CC(=O)c1sc(NC(=O)C=C(C)C)nc1C	0.06	x	1.8	-9.5
CCC(CO)[n+]1c(C)cc(/C=C2\Sc3ccccc3N2Cc2ccccc2)cc1C (centres undefined)	-0.88	-1.7	-6.6	103.0*
Cc1oc(-c2ccc(Cl)cc2)nc1CN1CCCC(C(=O)N2CCN(C(=O)c3ccco3)CC2)C1 (centres undefined)	-0.53	-0.4	-4.7	64.0*
CN(C)c1ccc(C(=O)c2ccccc2)cc1	0.58	0.2	-1.5	3.8
CCCn1c(CNc2ccc(Br)cc2)nc2ccccc21	-2.88	-0.3	-3.4	62.3*
COc1ccc2nc(NC(=O)C3CCCN3S(=O)(=O)c3ccc(C)cc3)sc2c1 (centres undefined)	-1.63	1.8	-0.3	17.8
Cc1cc(NC(=O)c2ccc(Cn3nc(C)c(Br)c3C)o2)no1	-1.22	-0.1	-0.5	-16.4
N#CC1=C(N)NC(SCC(=O)O)=C(C#N)C12CCCC2	0.15	-0.5	5.7	-5.5
COCCn1c(C)cc(C(=O)COC(=O)c2n[nH]c3ccccc23)c1C	0.05	-0.3	-5.5	53.4*
COC(=O)COc1ccc(S(=O)(=O)NCc2ccncc2)cc1	0.91	5.4	-4.3	79.8*
Cc1ccc2nc(N3C(=O)C(O)=C(C(=O)c4ccco4)C3c3cccs3)sc2c1 (centres undefined)	1.21	0.1	-6.5	51.9*
c1cncc(-c2nc(NCC3COc4ccccc4O3)c3ccccc3n2)c1 (centres undefined)	-2.43	-0.9	-3.4	-22.5
